Assay outcomes as filed in PubChem BioAssay.
DT40 TDP1 CPT: DT40-hTDP1 cell growth loss with CPT; chicken DT40 Tdp1-/-;hTDP1 cells + 20 nM CPT, ATP luminescence, 48 h; Potency, µM (highest dose often 46.2 µM), for the others: top-dose activity change, negative = growth inhibition, usual class: inhibitors; 12% of 420,000 active; note: nearly all actives have a fitted effect of over 55% in size
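Cell growth measured by CellTiter-Glo luminescence after a minimum 48 h, 37 C compound exposure with 20 nM CPT in Tdp1-knockout DT40 cells stably expressing hTDP1, seeded 400/well; qHTS titration format.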
ELG1 DNA repair: ELG1-dependent DNA repair inhibition. 2.3% of 330,000 active. Potency, µM (series often up to 46.1 µM), without a hit: top-dose activity change, negative = inhibition, actives largely listed as inhibitors. HEK293T ELG1-luciferase reporter, luminescence, 16 h; DNA damage induced by 5-fluorouridine; note: nearly all actives have a fitted effect of over 55% in size
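5-Fluorouridine DNA damage + compound/DMSO, 2,000 cells/well, 16 h, 37 °C/5% CO2. ONE-Glo, 30 min RT, luminescence. Readout = decrease in reporter signal.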
RORg inh: ROR gamma (mouse) transcription inhibition. P51450. Drosophila S2 Gal4-RORgamma UAS-luciferase reporter, 20 h. Potency, µM (top dose mostly 53.6 µM), inactives show at the top dose activity change, negative = inhibition, hits mostly inhibitors. 5.4% of 310,000 active; note: nearly all actives have a fitted effect of over 60% in size
Target sequence (P51450 whole entry, looked up, the tested form may be a part): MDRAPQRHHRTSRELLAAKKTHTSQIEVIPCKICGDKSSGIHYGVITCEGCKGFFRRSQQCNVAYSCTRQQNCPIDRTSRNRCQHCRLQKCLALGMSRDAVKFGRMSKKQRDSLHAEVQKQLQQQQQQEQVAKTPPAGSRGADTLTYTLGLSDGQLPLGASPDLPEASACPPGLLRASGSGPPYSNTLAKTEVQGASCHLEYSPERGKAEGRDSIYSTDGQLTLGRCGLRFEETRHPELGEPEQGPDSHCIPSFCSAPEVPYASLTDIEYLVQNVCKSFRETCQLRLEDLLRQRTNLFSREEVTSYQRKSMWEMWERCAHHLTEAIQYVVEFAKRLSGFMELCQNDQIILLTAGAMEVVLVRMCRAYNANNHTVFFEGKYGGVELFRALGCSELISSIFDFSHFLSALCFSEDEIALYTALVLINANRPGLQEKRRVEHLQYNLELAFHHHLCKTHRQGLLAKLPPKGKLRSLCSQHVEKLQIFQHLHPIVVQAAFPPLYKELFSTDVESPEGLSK
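Drosophila Schneider cells stably carrying a metallothionein-driven Gal4 DBD–ROR gamma fusion and a UAS-Photinus luciferase reporter were exposed to compound for 1 hr, then induced with copper sulfate (700 uM final) for 20 hr at ambient temperature before luminescence reading.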
DT40 TDP1 no CPT: qHTS for Inhibitors of human tyrosyl-DNA phosphodiesterase 1 (TDP1): qHTS in cells in absence of CPT; 15% of 420,000 active; Potency, µM (top dose mostly 46.2 µM), for inactives: at the highest dose activity change, negative = growth inhibition, most hits filed as inhibitors; DT40 Tdp1-/- hTDP1 cells, no CPT, ATP luminescence, 48 h; note: nearly all actives have a fitted effect of over 55% in size
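No-CPT arm: Tdp1-/-;hTDP1 DT40 cells (400/well) plus compounds, incubated ≥48 hr at 37 °C. Readout CellTiter-Glo luminescence.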
VP16 counter: counter-screen for ROR gamma inhibitors: Gal4-VP16 reporter | Drosophila S2 Gal4-VP16 UAS-luciferase, luminescence, 20 h | Potency, µM (series often up to 53.6 µM), without a hit: at the top dose activity, negative = inhibition, hits mostly inhibitors | 3.5% of 310,000 active | AID 2546;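 note: Gal4-VP16 expression switched on by copper sulfate through the metallothionein promoter; nearly all actives have a fitted effect of over 50% in size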
ALOX12 inh: blocks human arachidonate 12S-lipoxygenase; P18054; purified 12hLO, xylenol orange hydroperoxide absorbance; Potency, µM (top dose mostly 108 µM), without a hit: at the top dose activity change, negative = inhibition, actives largely listed as inhibitors; 1.1% of 580,000 active
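Purified human 12hLO (150 nM final) in 25 mM Hepes, 0.01% Triton X-100, pH 7.0 was preincubated 15 min at room temperature with compound. Then 40 uM arachidonic acid was added, 30 min. Hydroperoxide was read by Fe-XO absorbance ratio 573/405 nm.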
ELG1 FLuc counter: luciferase inhibition in cell-free luciferin readout for ELG1 hits. 3% of 350 active. cell-free firefly luciferase luminescence counter-screen, ViewLux. shares compounds with ELG1 DNA repair. Potency, µM (highest dose often 46.1 µM), for the others: at the top dose activity change, negative = inhibition, usual class: inhibitors
ELG1 Luc conf: inhibits ELG1-dependent DNA repair in HEK293T cells, confirmed | shares compounds with ELG1 DNA repair | HEK293T ELG1-luciferase levels, luminescence; cells co-treated with 5-fluorouridine | Potency, µM (top dose mostly 46.1 µM), inactives show at the top dose activity change, negative = inhibition, usual class: inhibitors | 68% of 670 active; note: nearly all actives have a fitted effect of over 55% in size
ELG1-Luc MMS: MMS-stimulated human ELG1 repair inhibition, confirmed | shares compounds with ELG1 DNA repair | HEK293T luciferase-tagged ELG1 level, MMS stimulated | Potency, µM (top dose mostly 46.1 µM), for inactives: at the top dose activity change, negative = inhibition, most hits filed as inhibitors | 53% of 670 active | AID 624249; note: nearly all actives have a fitted effect of over 60% in size
ELG1 5FU viab: confirmation of ELG1 repair inhibitors: viability with 5FU; shares compounds with ELG1 DNA repair; cell viability with 5-FU, ELG1-dependent repair; Potency, µM (doses to about 46.1 µM), inactives show top-dose activity change, negative = viability loss, most hits filed as cytotoxic; 670 tested, under 10 active; AID 624250;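 note: ELG1-luc HEK293T cells cotreated with 5-fluorouridine at 10 µM final; viability measured 16 h after compound addition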
ELG1 MMS cell: confirmation of ELG1 repair inhibitors: viability with MMS | shares compounds with ELG1 DNA repair | Cell viability with MMS, ELG1-dependent DNA repair | Potency, µM (top dose mostly 46.1 µM), for inactives: at the highest dose activity change, negative = viability loss, hits mostly cytotoxic | 33% of 670 active | AID 624251;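 note: ELG1-luc HEK293T cells co-treated with 10 µM MMS; viability read 16 h after compound addition; nearly all actives have a fitted effect of over 60% in size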
ELG1 unstim viab: counter-screen for ELG1 repair inhibitors: unstimulated cell viability. Potency, µM (titrated, usually from 45.9 µM), for the others: at the highest dose activity change, negative = loss of viability, hits mostly cytotoxic. shares compounds with ELG1 DNA repair. AID 624252. cell viability counter-screen, unstimulated, luminescence. 8% of 900 active;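 note: compound exposure lasted 16 hours before reading; nearly all actives have a fitted effect of over 55% in size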
FLuc biochem: inhibits purified firefly luciferase, counter-screen for ELG1 hits; shares compounds with ELG1 DNA repair; purified firefly luciferase, luminescence counter-screen; Potency, µM (top dose mostly 57.5 µM), for the others: at the top dose activity, negative = inhibition, usual class: inhibitors; 10% of 350 active; AID 624253
Starred values were filed as active, the others as inactive; ? = inconclusive; . = no result shown; [ ] = dose if it differs, or a comment. Sampled rows, rich in hits. Any-hit rate of the full collection: about 15%. Calls come from the whole dose curve; as a rule, active = well fitted curve in the direction sought with a large enough effect; inconclusive = small, poorly fitted or top-dose-only effect, or another doubt; inactive = no such curve, though single readings can be large; an effect the other way counts as inactive or inconclusive. % is set by controls: 0 for no effect and ±100 for the full control effect; potency is the fitted concentration of half-maximal effect.

SMILES	DT40 TDP1 CPT	ELG1 DNA repair	RORg inh	DT40 TDP1 no CPT	VP16 counter	ALOX12 inh	ELG1 FLuc counter	ELG1 Luc conf	ELG1-Luc MMS	ELG1 5FU viab	ELG1 MMS cell	ELG1 unstim viab	FLuc biochem
C=C[C@H]1CN2CC[C@H]1C[C@@H]2CNC(=O)CSCC(=O)O	.	.	.	.	.	39.7%[176 µM]	.	.	.	.	.	.	.
Nc1nc(CN2CCN(C(=O)COc3ccc(F)cc3)CC2)nc2ccccc12	.	.	.	.	.	20.2%	.	.	.	.	.	.	.
COc1cc2c(cc1OCc1ccccc1)N(C(=O)CC1CC1)CC21CCN(C)CC1	.	.	.	.	.	3.7%[176 µM]	.	.	.	.	.	.	.
O=C1NC(=O)C(=Cc2ccsc2)C(=O)N1	4.6%	-0.3%	0.7%	2.1%	1.1%	?	.	.	.	.	.	.	.
CC1C(OC(=O)CCC(=O)NC(C)(C)CO)O[C@H]2OC3(C)CC[C@H]4[C@H](C)CCC1C24OO3 (stereo partly specified)	0.82µM*	1.16µM*	1.0%	0.0366µM*	2.2%	-1.7%	.	?	?	-4.6%	?	?	.
COc1cc2c(cc1OC)[C@@H]1C(=O)c3ccc4c(c3OC1CO2)CC(C(C)C)O4 (stereo partly specified)	0.0651µM*	.	0.1µM*	0.082µM*	8.91µM*	.	?	25µM*	0.0445µM*	-21.7%	0.0397µM*	?	-4.3%
CCCCN=C[C@]12CCC(O)CC1(O)CCC1[C@@H]2CC[C@]2(C)[C@H](C3C=CC(=O)O3)CCC12O (stereo partly specified)	?	1.03µM*	-6.2%	16.4µM*	-2.8%	12.0%	?	1.58µM*	0.889µM*	?	1.99µM*	0.629µM*	-3.0%
C=C(C)[C@@]12OC3(c4ccccc4)O[C@@H]1[C@@H]1[C@@H]4O[C@]4(CO)[C@@H](O)[C@]4(O)C(=O)C(C)=C[C@H]4[C@@]1(O3)[C@H](C)[C@H]2OC(=O)/C=C/C=C/c1ccccc1	.	.	34.1%	.	-21.1%	20.7%	72.5%	.	.	.	.	?	-0.5%
C[C@]12CCC3C(CCC4=CC(O)CC[C@@]43/C=N/O)C1(O)CCC2C1=CC(=O)OC1 (stereo partly specified)	4.4%	1.46µM*	-1.2%	?	-18.8%	0.0%	.	0.996µM*	0.445µM*	?	1.25µM*	0.499µM*	.
O=c1[nH]c(=O)n(Cc2ccc(F)cc2)c(O)c1/C=N/Nc1ccccc1	18.1%	1.83µM*	-5.6%	-14.5%	1.2%	?	.	6.2%	1.9%	-0.2%	-3.0%	?	.
CNC(=O)Oc1ccccc1C(=O)Nc1ccccc1	?	.	?	?	-10.9%	.	.	.	.	.	.	.	.
Cc1nc(-c2ccc(N(C)C)cc2)cc([C@H]2CN3CC[C@H]2C[C@@H]3CNC(=O)C2CC2)n1	.	.	.	.	.	73.8%[176 µM]	.	.	.	.	.	.	.
COC1C(O)C(C)O[C@@H](OC2CC[C@@]3(C)C4CC[C@]5(C)C(C6=CC(=O)OC6)CC[C@@]5(O)C4CC[C@@H]3C2)C1O (stereo partly specified)	1.03µM*	.	?	0.651µM*	-10.7%	.	?	0.0997µM*	0.0629µM*	?	0.141µM*	0.05µM*	-6.0%
CC(C)(O)c1cn(C[C@H]2C[C@@H]3CCN2C[C@@H]3C(=O)N2CCOCC2)nn1	.	.	.	.	.	-40.6%[176 µM]	.	.	.	.	.	.	.
O=C(CCl)c1ccc(O)c(O)c1	?	.	.	11.2µM*	.	.	.	.	.	.	.	-8.5%	.
CNC(=O)N1N=C(c2ccc(N)cc2)c2cc3c(cc2CC1C)OCO3 (stereo unspecified)	.	.	.	.	.	-25.4%[57.4 µM]	.	.	.	.	.	.	.
C[C@@H]1O[C@H](O[C@@H]2CC[C@@]3(C=O)[C@H]4CC[C@@]5(C)[C@@H](C6=CC(=O)OC6)CC[C@@]5(O)[C@@H]4CC[C@]3(O)C2)C[C@H](O)[C@@H]1O	.	.	-6.8%[16.9 µM]	.	-10.9%[17 µM]	.	.	.	.	.	.	.	.
